JMJD2A Tudor: inhibitors of human JMJD2A Tudor domain; O75164; Potency, µM (doses to about 114 µM), actives largely listed as inhibitors; actives 4.4% (n = 390,000); AID 504339; AlphaScreen JMJD2A-Tudor / H3K4me3 peptide binding; note: nearly all actives have a fitted effect of over 50% in size
Target sequence (O75164 whole entry, looked up, the tested form may be a part): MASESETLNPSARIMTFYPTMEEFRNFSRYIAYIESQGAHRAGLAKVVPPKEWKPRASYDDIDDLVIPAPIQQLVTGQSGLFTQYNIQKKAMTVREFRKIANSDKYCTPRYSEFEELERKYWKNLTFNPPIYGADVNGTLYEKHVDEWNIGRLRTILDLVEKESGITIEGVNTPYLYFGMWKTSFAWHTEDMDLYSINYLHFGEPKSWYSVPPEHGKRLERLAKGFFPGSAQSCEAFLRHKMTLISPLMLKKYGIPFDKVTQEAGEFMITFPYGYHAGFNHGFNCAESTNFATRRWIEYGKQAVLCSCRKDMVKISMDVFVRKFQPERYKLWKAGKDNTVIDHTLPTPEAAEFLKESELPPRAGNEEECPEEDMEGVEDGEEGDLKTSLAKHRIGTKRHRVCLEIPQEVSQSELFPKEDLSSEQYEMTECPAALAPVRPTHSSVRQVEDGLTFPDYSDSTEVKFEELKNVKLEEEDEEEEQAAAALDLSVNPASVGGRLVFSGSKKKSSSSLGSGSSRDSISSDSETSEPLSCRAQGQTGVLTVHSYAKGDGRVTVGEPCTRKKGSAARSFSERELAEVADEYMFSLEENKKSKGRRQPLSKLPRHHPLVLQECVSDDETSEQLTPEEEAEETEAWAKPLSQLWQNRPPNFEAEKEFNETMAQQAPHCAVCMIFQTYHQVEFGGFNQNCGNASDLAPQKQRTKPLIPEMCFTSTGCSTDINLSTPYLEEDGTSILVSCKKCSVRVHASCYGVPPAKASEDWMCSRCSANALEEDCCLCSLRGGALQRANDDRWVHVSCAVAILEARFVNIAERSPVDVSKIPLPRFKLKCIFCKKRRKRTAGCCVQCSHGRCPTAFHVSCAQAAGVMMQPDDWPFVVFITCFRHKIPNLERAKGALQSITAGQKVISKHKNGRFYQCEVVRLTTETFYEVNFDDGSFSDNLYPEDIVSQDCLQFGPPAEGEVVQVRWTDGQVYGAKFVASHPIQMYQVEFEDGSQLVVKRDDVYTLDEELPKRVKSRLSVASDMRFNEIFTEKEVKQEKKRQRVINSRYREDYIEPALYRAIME
BAZ2B inh: BAZ2B (human) inhibition; AlphaScreen BAZ2B-H3K14Ac peptide displacement; Potency, µM (titrated, usually from 114 µM), hits mostly inhibitors; actives 4.4% (n = 360,000); note: nearly all actives have a fitted effect of over 60% in size
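AlphaScreen displacement: compounds (up to 110uM) incubated 30 min at room temperature with a preformed 50 nM BAZ2B/50 nM biotinylated H3K14Ac peptide complex in PBS pH 7.4 with Tween-20. Donor and acceptor beads at 10 ug/mL final added, 20 min light-protected before reading.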
G9a inh: G9a (human) methyltransferase inhibition | G9a H3K9 monomethylation, AlphaScreen, 2 h | AID 504332 | actives 8.8% (n = 350,000) | Potency, µM (highest dose often 102 µM), usual class: inhibitors; note: nearly all actives have a fitted effect of over 75% in size
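Readings reflect AlphaScreen signal from monomethyl-H3K9 antibody detection. HMT at 20 nM; substrate b-H3K9 500 nM; cofactor SAM 20 uM; 2 h RT reaction; compounds tested as titrations in qHTS with 15 min preincubation.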
HP1b binding inh: blocks HP1-beta chromodomain binding to methylated histone tails; P83916; AlphaScreen HP1-beta / biotin-H3K9me3 peptide binding; Potency, µM (titrated, usually from 114 µM), hits mostly inhibitors; actives 0.56% (n = 390,000); AID 540317; note: nearly all actives have a fitted effect of over 70% in size
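AlphaScreen: HP1-beta (50 nM) preformed 30 min with biotin-H3(1-18)K9me3 peptide (50 nM) in PBS pH 7.4, 0.01% Tween-20. Compound added for 30 min at RT, then streptavidin donor/nickel chelate acceptor beads (10 ug/mL) for 30 min.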
Six1-Eya2 blk: blocks human Six1 binding to Eya2; Q15475+O00167; AlphaScreen GST-Six1/His-Eya2 binding, biochemical; hits give low values; activity change, % (no concentration beside the values); actives 0.56% (n = 360,000); AID 651725; in the data active = activity change below about -65%; inconclusive = mostly about -30% to -63%
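AlphaScreen luminescence read after one hour at 37 °C in darkness. Pin-transferred compounds met GST-Six1 and His-Eya2 protein (5X stock 250 nM/500 nM) plus glutathione donor and Ni-chelate acceptor beads (5X, 50 ug/mL).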
CtBP-E1A blk: CtBP/E1A binding inhibition | AlphaScreen GST-E1A/His-CtBP binding, 1536-well; hits give low values | actives 0.49% (n = 340,000) | activity change, % (no concentration beside the values); in the data active = activity change below about -65%; inconclusive = mostly about -30% to -63%
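AlphaScreen with 125 nM GST-E1A and 125 nM His-CtBP (5X stocks) in Tris pH 8.0, 300 mM NaCl, BSA, Tween 20, TCEP. Compounds preincubated 2 h at 37 deg C, then glutathione donor/nickel acceptor beads added for 1 h at 37 deg C in dark.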
Hits are given with their value; . = inactive; ? = inconclusive; / = no result shown; [ ] = dose if it differs, or a comment. This is a sample that favours compounds with a hit; in the whole collection about 10% have one here. Unless noted, calls come from the whole dose curve; as a rule, active = well fitted inhibition curve with a large enough effect; inconclusive = small, poorly fitted or top-dose-only effect; inactive = no such curve, though single readings can be large or run the other way.

SMILES	JMJD2A Tudor	BAZ2B inh	G9a inh	HP1b binding inh	Six1-Eya2 blk	CtBP-E1A blk
COc1ccc(NC(C)=O)cc1NC(=O)CSc1nnc(C2CCCCC2)n1N	.	.	/	.	.	.
CN(C)S(=O)(=O)c1ccc(NC(=S)NC(=O)c2ccc(Br)o2)cc1	/	.	56µM	/	/	/
O=C(N/N=C/c1ccoc1)c1ccc(Cl)cc1	.	.	45µM	.	.	.
COc1cc(NC(=O)c2cc3c(=O)n(Cc4ccco4)ccc3nc2C)cc(OC)c1OC	.	.	.	.	/	/
CC(C)(C)Sc1ccc(N)nc1	.	?	50.1µM	.	.	.
COCc1cc(CN2CCCC(C(=O)Nc3ccc(-c4ccco4)cc3)C2)ccc1OC (stereo unspecified)	?	?	8.91µM	?	.	.
O=C(NNC(=S)NCc1ccc(Cl)cc1)c1ccc(Br)o1	.	.	/	.	.	/
Cc1nn(-c2ccc(N3CCCC3)nn2)c(C)c1CCC(=O)NCc1ccc(F)cc1	.	79.4µM	.	.	/	/
O=C(CSc1nnc(-c2ccncc2)n1Cc1ccccc1)Nc1nccs1	89µM	.	.[12.7 µM]	.	.	.
O=C(Nc1nc2c(F)cc(F)cc2s1)C1CCN(C(=O)c2ccc(F)cc2)CC1	.	.	45µM	.	.	.
CCOC(=O)Cc1ccc(NC(=O)N2CCC(CN3CCCCCC3)CC2)cc1	.	.	?	.	/	/
COc1ccc(-c2cn3nc(N4CCCC(C(=O)Nc5ccccc5OC)C4)sc3n2)cc1 (stereo unspecified)	.	.	?	.	/	/
Cc1ccc(S(=O)(=O)N2CC(O)C[C@H]2C(=O)OCC(=O)Nc2ccc(N3CCCCC3)cc2)cc1C (stereo partly specified)	45µM	40µM	6.3µM	?	.	.
O=S(=O)(NCCc1csc2nc(-c3ccc(Cl)cc3)nn12)c1cccs1	.	.	.	.	/	/
O=C(COC(=O)C1CC2C=CC1C2)NCc1ccco1 (stereo unspecified)	39.8µM	28.2µM	?	79.4µM	?	.
CCOC(=O)C1=C(C)N=c2s/c(=C/c3ccccc3)c(=O)n2C1c1ccc(OC)c(OC)c1 (stereo unspecified)	.	.	.	.	.	.
CCCCCCSc1nnc(-c2cnn(-c3ccccc3)c2-n2cccc2)n1C	.	.	40µM	.	.	.
CC(=O)Nc1cc2c(s1)c1cnn(Cc3ccccc3F)c(=O)c1n2C	/	.	.[12.7 µM]	/	/	/
COc1ccc(Cl)cc1NC(=O)CSc1nnc(C2CC2)n1N	.	.	79µM	.	.	.
S=C(c1nc2ccccc2[nH]1)N1CCOCC1	.	.	1.6µM	?	.	.
C1CCN2C[C@H]3C[C@H](CN4CCCCC34)C2C1 (stereo partly specified)	/	/	.[2.33 µM]	/	/	/
CCNc1nc(NCC)nc(NC(N)=S)n1	.	.	25µM	.	.	.
COc1ccc(Cl)cc1NC(=O)CN1CCC(n2nnc3cc(F)ccc32)CC1	.	.	.	.	.	.
O=c1cc(O)nc(-c2ccc(Cl)cc2)s1	.	.	28.2µM	.	.	.
O=Cc1cn(CC(=O)N2CCCCC2)c2ccccc12	.	.	.	.	.	.
SMILES	JMJD2A Tudor	BAZ2B inh	G9a inh	HP1b binding inh	Six1-Eya2 blk	CtBP-E1A blk
CCN(CC)CCCNC(=O)C(C)n1nc(C)n2c(cc3occc32)c1=O (stereo unspecified)	.	.	.	.	/	/
CC(=O)NC(=S)Nc1ccc(NC(=O)c2cccs2)cc1	.	.	?	.	.	.
CCCNc1nc2nc3ccccn3c(=O)c2cc1C(=O)NCCN1CCOCC1	.	.	.	.	.	.
COc1ccc(C(=O)NCc2nnc(SCC(=O)N3CCCCC3)o2)cc1OC	.	.	79µM	.	.	.
Cc1cccc(NC(=O)Cn2cc(S(=O)(=O)c3ccc(F)cc3)c(=O)c3cc4c(cc32)OCO4)c1	.	.	.	.	/	/
CCOc1ccc(NC(=O)C2CCN(S(=O)(=O)c3c(C)noc3/C=C/c3ccco3)CC2)cc1	.	/	.	.	/	/
C/C(CC(=O)NCc1ccccc1)=N\NC(=O)c1cnccn1	?	.	40µM	.	.	.
Cc1ccc(Cl)c(OCC(=O)OC(C)C(=O)NC2CC2)c1 (stereo unspecified)	.	.	.	.	.	.
CCOCCCNC(=S)N1CCN(Cc2ccco2)CC1	.	35.5µM	10µM	39.8µM	.	.
C=CCn1c(C)cc(/C([O-])=C(/C(=S)Nc2ccc(OC(F)F)cc2)[n+]2ccc(N(C)C)cc2)c1C	?	45µM	40µM	?	.	.
O=C1NC(=O)/C(=C\c2ccc(Br)o2)S1	?	.	45µM	.	.	/
CCc1ccc(N=C2NC(=O)CC(C(=O)Nc3ccc(OC)cc3)S2)cc1 (stereo unspecified)	?	.	?	.	/	/
COc1cccc(CNC(=O)c2cc3c(=O)n(Cc4cccnc4)ccc3nc2C)c1	.	.	.	.	/	/
Cc1[nH]c2ccccc2c1C(=O)CSc1ccc(Cl)cc1	22µM	.	.	?	.	.
NNC(=O)c1oc2nc(-c3ccc(Cl)cc3)cc(-c3ccccc3)c2c1N	.	?	.[2.33 µM]	.	.	.
CCCn1nc([N+](=O)[O-])c(C(C#N)c2nc3ccccc3o2)c(Cl)c1=O (stereo unspecified)	56.2µM	20µM	10µM	?	?	.
Cc1ccc2c(c1)C(=O)C(=O)N2Cc1ccc(C(F)(F)F)cc1	.	/	/	.	.	.
COCCNC(=S)NCc1ccc2[nH]c3c(c2c1)CCCC3	56.2µM	/	44.7µM	.	.	.
Cc1cccc(Nc2c3c(nc4nncn24)CCC3)c1C	.	.	.	.	/	/
C#CC(CC)(CC)NC(=O)c1nn(-c2ccccc2Cl)c(C)cc1=O	.	.	.	.	.	.
COc1ccc(C2Nc3ccccc3NC3=C2C(=O)CC(C)(C)C3)cc1O (stereo unspecified)	13µM	.	.	.	.	.
CCOc1ccc(Nc2oc(-c3ccco3)nc2C#N)cc1	.	.	.	.	.	.
COc1ccc(/C=C/C(=O)Nc2ccc3nc4c(c(Nc5ccccc5OC)c3c2)CCCC4)cc1	?	.	7.9µM	.	/	/
COc1cccc(N2CC(NC(=O)c3cccc(OC)c3OC)CC2=O)c1 (stereo unspecified)	.	.	?	.	/	/
O=C1c2cccc3cccc(c23)C(=O)N1CCCc1n[nH]c(=S)n1-c1ccccc1	13µM	.	4µM	.	.	.
CN1CCN(C(=O)c2cc3c(=O)n4ccccc4nc3s2)CC1	.	.	50µM	.	.	.
O=C(C1CCCN(C2CC(=O)N(c3ccc(Cl)cc3)C2=O)C1)N1CCCC1 (stereo unspecified)	.	.	79.4µM	.	.	.

From PubChem
